High-throughput results from PubChem.
Dicer processing = inhibitors of Dicer pre-microRNA processing, primary screen, biochemical, cat-ELCCA, chemiluminescence | actives 6% (n = 47,000) | cat-ELCCA pre-miR-21 Dicer processing; hits give high values | Endoribonuclease Dicer (Homo sapiens), Q9UPY3 | z-score at 25 µM; in the data active = z-score above about 3, passing the limit was not always enough;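 note: higher signal means more uncleaved substrate so more Dicer inhibition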
Hits are given with their value. Many of the other results were omitted from the sample, so hits are more common in it than they were.

Screening COC(=O)c1sccc1N/N=C(\C#N)S(=O)(=O)c1ccc(Cl)cc1 returned Dicer processing inactive.
CSc1nc2ccccc2c(=O)n1CCc1ccccc1 was read as Dicer processing inactive.
Screening S=C1C=C(N2CCCCC2)CC(c2cccs2)S1 (stereo not drawn) returned Dicer processing 4.9.
COc1cc(C2OCC3(CO)C(C)C=C(C)C2C3C)ccc1O (stereo not drawn) was read as Dicer processing inactive.
For COc1cc(C2C(C(=O)OC3CCCCC3)=C(C)NC3=C2C(=O)CCC3)cc(Br)c1O (stereo not drawn) the results were Dicer processing inactive.
`C[C@]12CC=CCC1CCC1C2CC[C@](C)(C(=O)O)C1/C=C1/Nc2ccccc2C1=O` (stereo partly drawn) gave Dicer processing 3.9.
For Cc1ccccc1N1OC2C(=O)N(C)C(=O)C2C1c1cccs1 (stereo not drawn) the results were Dicer processing inactive.
`O=[N+]([O-])c1ccc2c(c1)ncn2-c1ccccc1` gave Dicer processing inactive.
For Cn1c(N)c(C#N)c2ccc([N+](=O)[O-])cc2c1=O the results were Dicer processing inactive.
Screening O=c1oc(-c2ccccc2)nc2sc3c(c12)CCCCC3 returned Dicer processing 3.07.
For CCOC(=O)c1c(C)c(C#N)c(-n2cccc2)n1-c1ccc(C)cc1 the results were Dicer processing inactive.
For N#CC(Nc1cc(C(F)(F)F)cc(C(F)(F)F)c1)c1ccccc1 (stereo not drawn) the results were Dicer processing inactive.
Screening Cc1ccn2cc(-c3cccc(S(=O)(=O)N(C)C)c3)nc2c1 returned Dicer processing inactive.
For COC(=O)c1c(NC(=O)C2COc3ccccc3O2)sc2c1CCCC2 (stereo not drawn) the results were Dicer processing inactive.
Screening CC1=C(C(=O)OC(C)C)C(c2cccnc2)C2=C(CC(c3ccc(Cl)cc3)CC2=O)N1 (stereo not drawn) returned Dicer processing inactive.
Screening O=C(O)CCC(=O)Nc1sc2c(c1C(=O)Nc1ccccc1)CCC2 returned Dicer processing inactive.
For CCOC(=O)c1cnn(-c2ncnc3sc4c(c23)CCCC4)c1N the results were Dicer processing inactive.
For CCCCc1c(COC)nc(SC)[nH]c1=O the results were Dicer processing inactive.
Screening Cn1c(=O)c2c(ncn2CC(=O)NCc2ccc3c(c2)OCO3)n(C)c1=O returned Dicer processing 6.6.
CC(C)Cn1c(=O)oc2ccccc21 was read as Dicer processing inactive.
Screening COc1ccc(C2SCCN2S(=O)(=O)c2ccc(F)cc2)cc1 (stereo not drawn) returned Dicer processing inactive.
`COc1ccc(-c2nnc(SCc3cccc4ccccc34)o2)c(OC)c1` gave Dicer processing 227.
`O=C(OCc1ccc(Oc2ccc(Cl)cc2Cl)c([N+](=O)[O-])c1)c1ccc(Cl)cc1` gave Dicer processing inactive.
Screening N#C/C(=C\Nc1ccc(F)cc1)S(=O)(=O)c1nc2ccccc2s1 returned Dicer processing inactive.
Screening Cc1c(C#N)c(Sc2cccc(C(F)(F)F)c2)nc2ccccc12 returned Dicer processing inactive.
C=CCOc1cccc(C(Nc2ccccn2)c2ccc3cccnc3c2O)c1 (stereo not drawn) was read as Dicer processing inactive.
Screening C=CCOC(=O)c1sc(N2C(=O)c3oc4ccc(F)cc4c(=O)c3C2c2ccc(F)cc2)nc1C (stereo not drawn) returned Dicer processing inactive.
For Cc1onc(-c2c(Cl)cccc2Cl)c1C(=O)NC(C)(C)CC(C)(C)C the results were Dicer processing inactive.
For CCOC(=O)c1c(N)oc2c(-c3ccc(C(C)C)cc3)c3c(C(=O)OCC)c(N)oc3cc12 the results were Dicer processing inactive.
CC1(C)SC(c2ccc(C3NC(C(=O)O)C(C)(C)S3)cc2)NC1C(=O)O (stereo not drawn) was read as Dicer processing inactive.
Cc1ccccc1NC(NC(=O)c1ccccc1)(C(F)(F)F)C(F)(F)F was read as Dicer processing inactive.
CC1=C(C(=O)OCC2CCCO2)C(c2ccccc2F)C2=C(CC(C)(C)CC2=O)N1 (stereo not drawn) was read as Dicer processing 4.67.
Screening CC(=O)Oc1cc(OC(C)=O)c2c(c1O)C(=O)c1ccccc1C2=O returned Dicer processing inactive.
For COC(=O)c1ccsc1-n1c(C)ccc1C the results were Dicer processing inactive.
Screening Cc1cc(S(=O)(=O)Oc2c(Cl)cccc2Cl)cc(C)c1F returned Dicer processing inactive.
For CCCCN1C(=O)C(=O)c2ccccc21 the results were Dicer processing inactive.
C=CCN1C(=O)C2(/C(=C(/O)c3ccc(F)cc3)C(=O)C(=O)N2CCCOC)c2ccccc21 (stereo not drawn) was read as Dicer processing inactive.
Screening O=C1Nc2ccccc2/C1=C/c1ccc2nsnc2c1 returned Dicer processing inactive.
`Cc1c(/C=C/C(=O)Oc2c(Cl)cccc2Cl)sc2ccccc12` gave Dicer processing inactive.
Screening COc1cc(C2c3c(oc4ccccc4c3=O)C(=O)N2c2ccccn2)ccc1OCCC(C)C (stereo not drawn) returned Dicer processing 3.45.
`O=C1CC(Cc2ccccc2)C(=O)N1c1cccc(Cl)c1` (stereo not drawn) gave Dicer processing inactive.
`O=C1/C(=C/c2ccc(Cl)cc2)N=C(c2ccccc2)N1c1ccc(F)cc1` gave Dicer processing 7.9.
